The source of these data is PubChem BioAssay (NCATS).

Test [1] in a line: qHTS of pediatric cancer cell lines to identify multiple opportunities for drug repurposing: Primary screen for control Hh wild type fibroblast cells (AID 1347106). Further: nearly all actives have a fitted effect of over 55% in size. Further: potency means the concentration at half of the fitted maximal effect. The gist of the method: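 Viability after 48 h compound treatment at 37C, 500-1,000 cells/well, read as ATP luminescence with CellTiter-Glo. Primary screens used 11-point (MIPE, 0.78 nM-46 µM) or 8-point (NPC, 0.59 nM-46 µM) final concentrations; follow-up screens used 11-point dilutions.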

A short description of test [2]: qHTS of pediatric cancer cell lines to identify multiple opportunities for drug repurposing: Primary screen for Rh41 cells (AID 1347108). Further: potency means the concentration at half of the fitted maximal effect; nearly all actives have a fitted effect of over 70% in size. The gist of the method: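 500-1,000 cells/well; 5 h pre-incubation 37 °C/5% CO2; compound pinned; 48 h; CellTiter-Glo, 15 min RT; luminescence. MIPE 11-pt from 0.78 nM, NPC 8-pt from 0.59 nM final. Bortezomib 2.3 µM final as positive control.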

Test [3] in a line: qHTS of pediatric cancer cell lines to identify multiple opportunities for drug repurposing: Confirmatory screen for A673 cells (AID 1347110).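 Further: cells exposed to compound for 48 h before the viability read; nearly all actives have a fitted effect of over 65% in size.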 Further: potency means the concentration at half of the fitted maximal effect. The gist of the method:
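Viability was read as ATP luminescence (CellTiter-Glo) after 48 h of compound exposure at 37 C in A673 cells seeded at 500-1,000/well. Titrations reached 46 uM final, with 11 points in the confirmatory screen. Concentration-response curves were fitted directly.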

Test [4] in a line: qHTS of pediatric cancer cell lines to identify multiple opportunities for drug repurposing: Confirmatory screen for BT-12 cells (AID 1347112). Further: nearly all actives have a fitted effect of over 55% in size. Further: potency means the concentration at half of the fitted maximal effect. The gist of the method:
(§1)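 Cells (500-1,000/well) rested 5 h, then received compounds for 48 h; metabolically active cells were measured by CellTiter-Glo luminescence. Final concentrations spanned up to 46 µM (MIPE, 11-point) or 0.59 nM-46 µM (NPC, 8-point) in primary screens, 11-point in follow-ups.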

Test [5] in a line: qHTS of pediatric cancer cell lines to identify multiple opportunities for drug repurposing: Confirmatory screen for DAOY cells (AID 1347114). Further: nearly all actives have a fitted effect of over 65% in size. Further: potency means the concentration at half of the fitted maximal effect. The gist of the method:
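Viability measured as metabolically active cells via CellTiter-Glo luminescence following 48 hours of compound exposure, 11-point dilutions in confirmatory testing. 500-1,000 cells/well plated 5 hours before dosing; controls were DMSO and 2.3 µM bortezomib.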

A short description of test [6]: qHTS of pediatric cancer cell lines to identify multiple opportunities for drug repurposing: Primary screen for Rh30 cells (AID 1347107). Further: series mostly up to about 46 µM; nearly all actives have a fitted effect of over 75% in size. The essentials: as §1
The nature of test [7]: qHTS of pediatric cancer cell lines to identify multiple opportunities for drug repurposing: Confirmatory screen for SK-N-MC cells (AID 1347111).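 Further: cells exposed to compound for 48 h before the readout; nearly all actives have a fitted effect of over 70% in size.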 Further: potency means the concentration at half of the fitted maximal effect. The essentials: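 Seed 500-1,000 cells/well; rest 5 h at 37 degrees C. Pin-transfer compounds, 11-point titration. Incubate 48 h. Add CellTiter-Glo, 15 min RT, read luminescence.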
A short description of test [8]: qHTS of pediatric cancer cell lines to identify multiple opportunities for drug repurposing: Confirmatory screen for NB1643 cells (AID 1347109). Further: nearly all actives have a fitted effect of over 45% in size. Further: potency means the concentration at half of the fitted maximal effect. The gist of the method:
as §1

The nature of test [9]: qHTS of pediatric cancer cell lines to identify multiple opportunities for drug repurposing: Confirmatory screen for LAN-5 cells (AID 1347113). Further: nearly all actives have a fitted effect of over 65% in size. Further: potency means the concentration at half of the fitted maximal effect. The essentials: as §1

Results filed as inconclusive are left out. Calls of active or inactive are those of the source. The call rests on the fitted dose curve; in most records, active means well fitted curve in the direction sought with a large enough effect; inconclusive means small, poorly fitted or top-dose-only effect, or another doubt; inactive means no such curve, though single readings can be large; an effect the other way counts as inactive or inconclusive.

`C=CCn1c(=O)c2cnc(Nc3ccc(N4CCN(C)CC4)cc3)nc2n1-c1cccc(C(C)(C)O)n1`: the Potency result in [1] was “inactive”. Further, the Potency in test [2] is 469 nM (active); in test [3], 2610 nM (active); in test [4], 10400 nM (active); in test [5], 1850 nM (active).
On to `Cc1cc(C(=O)N2CCN(c3cccc(Cl)c3)CC2)n(-c2ccccc2)n1`, for which, in test [6], the Potency entry is “inactive”. Further, the Potency in test [2] was 2350 nM (active); in [3], 2330 nM (active); in test [7], 2610 nM (active); in [5], 928 nM (active).
Turning to `CC(C)CC(=O)Nc1n[nH]c2c1CN(C(=O)C1CCN(C)CC1)C2(C)C`, the Potency entry in test [6] and in test [8] was “inactive” in each case. In addition, the Potency in test [2] is 3720 nM (active); in test [3] it was 1040 nM (active); in [4], 2930 nM (active).
As for `CCNC(=O)Nc1ccc2ncc(Nc3ccc(C)cc3)nc2n1`, the Potency entry in [1], in [8], in test [3], in test [7], in test [4] and in test [9] was “inactive” in each case. Also, in test [5], the Potency entry was “inactive”.
Turning to `CC1(C)CC(=O)c2c(C(F)(F)F)nn(-c3ccc(C(N)=O)c(NC4CCC(OC(=O)CN)CC4)c3)c2C1` (configuration not stated), the Potency in [2] is 372 nM (active).
Turning to `Cc1cn2c(-c3cn[nH]c3)cnc2c(Nc2ccc(C(=O)N3CCNCC3)cc2F)n1`, the Potency was 18700 nM (active) in test [2]; 9270 nM (active) in test [8]; 8270 nM (active) in test [3]; 26100 nM (active) in [7]; 13100 nM (active) in test [9].
`CC1(O)CC(c2nc(-c3ccc4ccc(-c5ccccc5)nc4c3)c3c(N)nccn23)C1` (configuration not stated): the Potency result in test [1] was “inactive”. In [2], the Potency is 935 nM (active).
For `OCCCNc1cc(-c2ccnc(Nc3cccc(Cl)c3)n2)ccn1`, the Potency entry in test [6] is “inactive”. The Potency in test [2] is 235 nM (active); in test [8], 104 nM (active); in [3] it was 92.8 nM (active); in test [7] it was 261 nM (active); in test [4], 329 nM (active); in test [9] it was 261 nM (active).
On to `CC(C)c1ccccc1Cc1cc(C(=O)Nc2ccc(S(=O)(=O)c3ccccc3C(C)(C)C)cc2)c(O)c(O)c1O`, for which, in [1], the Potency entry is “inactive”. In addition, in [2], the Potency was 18700 nM (active).
With `COc1cc2nccc(Oc3ccc(NC(=O)C4(C(=O)Nc5ccc(F)cc5)CC4)cc3)c2cc1OC`, the Potency in [2] is 9350 nM (active); in [3], 18500 nM (active). The Potency entry in [8] and in test [4] was “inactive” in each case.
For `CCC1=C[C@@H]2CN(C1)Cc1c([nH]c3ccccc13)[C@@](C(=O)OC)(c1cc3c(cc1OC)N(C)[C@@H]1[C@@](O)(C(=O)OC)[C@H](OC(C)=O)[C@]4(CC)C=CCN5CC[C@]31[C@@H]54)C2`, the Potency entry in [6] is “inactive”. For the same compound, the Potency was 329 nM (active) in test [3], 5220 nM (active) in test [7] and 657 nM (active) in test [5].
On to `CNC(=O)CN1CCC(Oc2cc3c(Nc4cccc(Cl)c4F)ncnc3cc2OC)CC1`, for which the Potency entry in [1], in test [3], in [4] and in test [5] was “inactive” in each case. In addition, the Potency is 46.9 nM (active) in test [2], 1040 nM (active) in test [8], 1470 nM (active) in test [7] and 1170 nM (active) in test [9].
Take `NCC(=O)Nc1ccc(-n2nc(C(F)(F)F)cc2-c2ccc3c(ccc4ccccc43)c2)cc1`: the Potency entry in [1] is “inactive”. Also, the figures for the Potency in test [3], in test [7] and in test [9] were 11700 nM (active), 329 nM (active) and 2930 nM (active), respectively.
For the compound `O=C(C=Cc1cccnc1)NCCCCC1CCN(C(=O)c2ccccc2)CC1`, the Potency result in [1], in [8], in test [3], in [7], in test [4] and in [9] was “inactive” throughout. In addition, the Potency entry in test [5] was “inactive”. The Potency in test [2] is 118 nM (active).
Consider `CC(C)(C)NC(=O)[C@H]1CN(Cc2cccnc2)CCN1C[C@@H](O)C[C@@H](Cc1ccccc1)C(=O)N[C@H]1c2ccccc2C[C@H]1O`, for which the Potency entry in [1], in test [3], in [4] and in test [9] was “inactive” in each case. Further, the Potency in [2] was 3720 nM (active).
Consider `O=C(Nc1ncc(-c2cc(C(F)F)nn2-c2c(Cl)cccc2Cl)s1)C1CC1`, for which the Potency result in test [6] was “inactive”. The Potency in [8] was 1170 nM (active); in [3], 293 nM (active); in test [7], 414 nM (active); in test [9] it was 4650 nM (active); in test [5], 329 nM (active).
As for `COc1ccc(F)c(F)c1C(=O)c1cnc(NC2CCN(S(C)(=O)=O)CC2)nc1N`, the Potency entry in test [6] was “inactive”. Moreover, the Potency in test [2] was 7430 nM (active); in [3], 2930 nM (active); in [7], 1310 nM (active); in test [4], 3690 nM (active); in [5], 8270 nM (active).
As for `COC(=O)c1ccc2c(C(=Nc3ccc(N(C)C(=O)CN4CCN(C)CC4)cc3)c3ccccc3)c(O)[nH]c2c1`, the Potency in test [2] was 18700 nM (active); in test [8], 16500 nM (active); in [7], 18500 nM (active); in test [9] it was 18500 nM (active); in [5] it was 26100 nM (active). For the same compound, the Potency result in test [4] was “inactive”.
In the case of `Nc1cccc(-c2cc3c(Oc4cccc(O)c4)ncnc3[nH]2)c1`, the Potency entry in test [1] is “inactive”. Also, the Potency in [2] is 5900 nM (active).
Take `CC[C@@H]1C(=O)N(C)c2cnc(Nc3ccc(C(=O)NC4CCN(C)CC4)cc3OC)nc2N1C1CCCC1`: the Potency in test [1] is 23500 nM (active); in test [8], 3290 nM (active); in test [3], 36.9 nM (active); in test [7], 46.5 nM (active); in [4], 16500 nM (active); in test [9], 5220 nM (active).
`CCOc1cc2ncc(C#N)c(Nc3ccc(F)c(Cl)c3)c2cc1NC(=O)C=CCN(C)C`: the results for the Potency in [2], in test [7] and in [4] were 1870 nM (active), 65.7 nM (active) and 208 nM (active), respectively. In test [9], the Potency entry was “inactive”.
